# Assay results as given in PubChem BioAssay (NCI).
# Where “and” joins values, the source holds several entries; their conditions need not be identical. Equal entries are not always repeated. This is part of a sample that, as a whole, favours compounds with a hit. Of some 79,000 tested, about 15% had one in any assay. More than one record can exist for a structure, and the calls need not agree. Calls of active or inactive are those of the source. No stated cut-off is given here; in the data, active means growth inhibition above about 70%; inactive means the rest.
# What was measured:
# [1] = NCI Yeast Anticancer Drug Screen. Data for the rad50 strain (AID 155);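 further: 0% = growth of vehicle-only cultures of the same strain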; details: S. cerevisiae rad50 strain growth inhibition; at 50.0 µM; stronger effect = higher value
# In short: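 Growth of the mutant yeast was measured after compound exposure and referenced to vehicle-treated cultures.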
# [2] = NCI Yeast Anticancer Drug Screen. Data for the mec2-1 strain (AID 157); details: S. cerevisiae mec2-1 strain, at 50.0 µM, stronger effect = higher value
# In short: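 Cells of the genetically defined mec2-1 yeast strain are incubated with test compound. Inhibition of growth is calculated against vehicle-treated controls.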
# [3] = NCI Yeast Anticancer Drug Screen. Data for the sgs1 mgt1 strain (AID 161);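 further: 0% = growth of cultures given vehicle only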; details: S. cerevisiae sgs1 mgt1 strain, at 50.0 µM, stronger effect = higher value
# In short: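 Test agents were incubated with a DNA-repair-mutant yeast strain. Growth was then read and compared against vehicle-treated controls.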
# [4] = NCI Yeast Anticancer Drug Screen. Data for the cln2 rad14 strain (AID 165);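 further: 0% = growth equal to vehicle treated cultures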; details: S. cerevisiae cln2 rad14 strain, at 50.0 µM, stronger effect = higher value
# In short: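 The screen exposed genetically defined yeast (cln2 rad14) to test compounds and scored growth inhibition relative to vehicle-treated controls.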
# [5] = NCI Yeast Anticancer Drug Screen. Data for the bub3 strain (AID 167); details: S. cerevisiae bub3 mutant strain, at 50.0 µM, stronger effect = higher value
# In short: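 Whole-cell yeast assay. The mutant strain was incubated with compounds, and growth inhibition was determined by comparison with vehicle-treated cells.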
# [6] = NCI Yeast Anticancer Drug Screen. Data for the mlh1 rad18 strain (AID 175); details: S. cerevisiae mlh1 rad18 strain growth inhibition; at 50.0 µM; stronger effect = higher value
# In short: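 Compound-treated yeast growth, normalised to vehicle controls. Strain bears defined DNA repair mutations.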
SMILES,growth inhibition [1],growth inhibition [2],growth inhibition [3],growth inhibition [4],growth inhibition [5],growth inhibition [6]
Cc1ccc(S(=O)(=O)Nc2cc(=O)[nH]c3c2CCC3)cc1,-2.05% (inactive) and 43.4% (inactive),-4.75% (inactive) and 18.3% (inactive),9.25% (inactive) and -26.8% (inactive),-52% (inactive) and 0.65% (inactive),-18% (inactive) and 24.2% (inactive),-6.2% (inactive) and 2.9% (inactive)
COc1ccc2[nH]ccc(=O)c2c1,-28.1% (inactive) and 8.75% (inactive),-24.3% (inactive) and -0.05% (inactive),-47.5% (inactive) and 12.3% (inactive),-4.25% (inactive) and -5.6% (inactive),-43% (inactive) and -3.7% (inactive),-18.7% (inactive) and 5.95% (inactive)
CC(C)(N)CCC(=O)O,10.3% (inactive) and -0.25% (inactive),20.9% (inactive) and 3.7% (inactive),12.6% (inactive) and -1.85% (inactive),-3.05% (inactive) and -7.2% (inactive),-28.7% (inactive) and 11.1% (inactive),6.8% (inactive) and -3.15% (inactive)
COc1ccc(/C=C\c2cc(OC)c(OC)c(OC)c2)cc1OC(=O)C(N)CCC(=O)O (stereo unspecified),-5.3% (inactive) and 8.35% (inactive),-18.3% (inactive) and -10.8% (inactive),-0.6% (inactive) and -3.85% (inactive),21.9% (inactive) and 6.7% (inactive),-19.6% (inactive) and 34% (inactive),79.2% (active) and 3.3% (inactive)
OCC(O)C1OC(Oc2ccccc2)C(O)C(O)C1O (stereo unspecified),2.5% (inactive) and 35.6% (inactive),32.9% (inactive) and -1.85% (inactive),-6.75% (inactive) and 4.1% (inactive),-3% (inactive) and -28.4% (inactive),31.3% (inactive) and 7.35% (inactive),24% (inactive) and 17.4% (inactive)
COCC1OC(OC)C(OC)C(OC)C1OC (stereo unspecified),-4.45% (inactive) and 3.1% (inactive),-13% (inactive) and -0.5% (inactive),8.35% (inactive) and -0.1% (inactive),-49.7% (inactive) and 1.25% (inactive),-21.1% (inactive) and 1.3% (inactive),-4.8% (inactive) and -4.25% (inactive)
OC1CCCC(O)C1O (stereo unspecified),1.25% (inactive) and 6.1% (inactive),-2.7% (inactive) and -12.9% (inactive),14.1% (inactive) and 9.8% (inactive),-7.2% (inactive) and -2% (inactive),3.9% (inactive) and 20.6% (inactive),-2.65% (inactive) and -4.4% (inactive)
O=C(O)CCCCCCCCCCCCC1C=CCC1 (stereo unspecified),-11.2% (inactive) and -0.55% (inactive),-31.5% (inactive) and -17.9% (inactive),5.95% (inactive) and -4.1% (inactive),-4.4% (inactive) and 9.45% (inactive),-22.8% (inactive) and -16.8% (inactive),-11.2% (inactive) and -6.05% (inactive)
COC1OC(CO)C(O)C(O)C1N1C(=O)c2ccccc2C1=O (stereo unspecified),9.35% (inactive) and -4.5% (inactive),-4.15% (inactive) and 8.4% (inactive),22.6% (inactive) and -3.85% (inactive),7.95% (inactive) and -15.8% (inactive),12.2% (inactive) and 4.45% (inactive),19% (inactive) and -3.45% (inactive)
Cn1cc(NC(=O)c2cc(NC(=O)c3cc(NC=O)cn3C)cn2C)cc1C(=O)NCCC(=N)N,5.1% (inactive) and 89.8% (active),6.75% (inactive) and 91.5% (active),-2.2% (inactive) and 91.7% (active),22.9% (inactive) and 88.5% (active),-1.75% (inactive) and 91.3% (active),12.9% (inactive) and 90% (active)
Cc1ccc(NC2=CC(=O)C(=O)c3ccccc32)cc1,30% (inactive) and 22.6% (inactive) and 45.2% (inactive),40.7% (inactive) and 36% (inactive) and 14.1% (inactive),25% (inactive) and 26.8% (inactive) and 32.3% (inactive),5.55% (inactive) and 8.9% (inactive) and 30.9% (inactive),25.1% (inactive) and 26.9% (inactive) and 54.6% (inactive),15.4% (inactive) and 60.9% (inactive) and 33.4% (inactive)
CC(=O)NC(C(=O)O)=C(C)C,-9.2% (inactive) and 18% (inactive),-7.55% (inactive) and -6.25% (inactive),-1.45% (inactive) and 13.9% (inactive),-16.9% (inactive) and 16.8% (inactive),7.95% (inactive) and 2.25% (inactive),-5.2% (inactive) and 27.9% (inactive)
CCCCCCCCCCCCCCCC[N+](C)(C)CCOC(C)=O,99.2% (active) and 99% (active),99.5% (active),99.5% (active),98.9% (active) and 98.8% (active),99.2% (active) and 99.3% (active),99.5% (active) and 99.4% (active)
Nc1nc2nccnc2c(=O)[nH]1,-10.2% (inactive) and 6.15% (inactive),47% (inactive) and -1.65% (inactive),1.55% (inactive) and -5.7% (inactive),-18.6% (inactive) and -0.35% (inactive),-24.9% (inactive) and 1.45% (inactive),-15.2% (inactive) and -0.8% (inactive)
C/C(C=O)=C\c1ccc(N(C)C)cc1,-36.5% (inactive) and 5% (inactive),-21.8% (inactive) and 2.5% (inactive),-20.6% (inactive) and -13.9% (inactive),-44.8% (inactive) and 13.2% (inactive),16.5% (inactive) and 8.5% (inactive),-4.45% (inactive) and 13.6% (inactive)
O=C(O)CN(CCO)CCO,-17.9% (inactive) and -21.6% (inactive),7.65% (inactive) and -16.6% (inactive),21.4% (inactive) and 12.2% (inactive),-29.1% (inactive) and 1.45% (inactive),-27.9% (inactive) and -16.8% (inactive),-18% (inactive) and 10.1% (inactive)
O=C1C(O)=C(Cl)C(=O)C(O)=C1Cl,6.7% (inactive) and 13.6% (inactive),2.3% (inactive) and -26.3% (inactive),-2.15% (inactive) and 25.3% (inactive),-0.2% (inactive) and 5.3% (inactive),29.9% (inactive) and -11.3% (inactive),-12.9% (inactive) and -3.2% (inactive)
C[N+](C)(C)c1ncnc2c1ncn2C1CC(O)C(CO)O1 (stereo unspecified),21.2% (inactive) and -23.1% (inactive),8.45% (inactive) and 7% (inactive),15.7% (inactive) and -2.85% (inactive),3.1% (inactive) and -6.45% (inactive),-33% (inactive) and 10.6% (inactive),7.55% (inactive) and 8.6% (inactive)
CC(C(=O)O)C(=O)O.[NH-]C1CCCCC1[NH-].[Pt+2],8.5% (inactive) and 16.2% (inactive),6.7% (inactive) and 5.2% (inactive),-11.1% (inactive) and -3.45% (inactive),11.2% (inactive) and -0.05% (inactive),20.4% (inactive) and 21.3% (inactive),32.3% (inactive) and 34.4% (inactive)
CCCCCC(Br)C(Br)CC(Br)C(Br)CCCCCCCC(=O)c1ccc2ccccc2c1O (stereo unspecified),2.8% (inactive) and 22.1% (inactive),-2.05% (inactive) and 0.5% (inactive),10.4% (inactive) and 2.9% (inactive),8.05% (inactive) and -2.25% (inactive),-18.3% (inactive) and 5.9% (inactive),-3.1% (inactive) and 7.15% (inactive)
Cc1ccc(C(C)CCCO)cc1 (stereo unspecified),-11.6% (inactive) and 6.8% (inactive),-15.4% (inactive) and -21.8% (inactive),-16.8% (inactive) and -6.55% (inactive),-6.55% (inactive) and -2.3% (inactive),-22.2% (inactive) and -6.35% (inactive),-23.9% (inactive) and -25.9% (inactive)
O=C1NC2OC(CO)C(O)C(O)C2O1 (stereo unspecified),-44.6% (inactive) and -35.5% (inactive),-7.65% (inactive) and -15.7% (inactive),-51% (inactive) and -63% (inactive),-24.5% (inactive) and -10.2% (inactive),-61.6% (inactive) and -22.9% (inactive),-64.4% (inactive) and -54.4% (inactive)
C1OC2COCOC2C2OCOCC2O1 (stereo unspecified),-22.8% (inactive) and -3% (inactive),-17.2% (inactive) and -9.95% (inactive),-17.4% (inactive) and -7.85% (inactive),-33.5% (inactive) and -14.5% (inactive),-13.3% (inactive) and 0.85% (inactive),-4.45% (inactive) and -4.65% (inactive)
Cc1ccc(N=Nc2c(O)ccc3cc(S(=O)(=O)O)ccc23)cc1,50.9% (inactive) and 4.8% (inactive),-15.5% (inactive) and -2.8% (inactive),9.8% (inactive) and 5.85% (inactive),-6.85% (inactive) and -6.7% (inactive),-32.6% (inactive) and 8.05% (inactive),22.8% (inactive) and 9.35% (inactive)
O=S(=O)(O)NC1CCCCC1,29.4% (inactive) and 4.8% (inactive),16.2% (inactive) and -1.15% (inactive),-7.7% (inactive) and -4.9% (inactive),-50.7% (inactive) and -6.3% (inactive),11.4% (inactive) and 10.1% (inactive),11.8% (inactive) and -9.45% (inactive)
OC1C(O)C2(c3ccccc3)OC1(c1ccccc1)c1ccccc12 (stereo unspecified),13.2% (inactive) and 7.35% (inactive),-5.9% (inactive) and -2.35% (inactive),-5.8% (inactive) and -5.6% (inactive),4.35% (inactive) and 2% (inactive),-0.25% (inactive) and -1% (inactive),-13.5% (inactive) and -9.9% (inactive)
